This is a sample that favours compounds with a hit; in the whole collection about 2.4% have one here.
A3A deaminase – inhibitors of human APOBEC3A DNA deaminase; recombinant A3A, FAM/TAMRA ssDNA deamination fluorescence; P31941; 0.41% of 330,000 active; AID 493011; inhibition, % at 20 µM;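 active means at least 40% inhibition at 20 µM here, with at most 30% in a related deaminase screen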
Target sequence (P31941 whole entry, looked up): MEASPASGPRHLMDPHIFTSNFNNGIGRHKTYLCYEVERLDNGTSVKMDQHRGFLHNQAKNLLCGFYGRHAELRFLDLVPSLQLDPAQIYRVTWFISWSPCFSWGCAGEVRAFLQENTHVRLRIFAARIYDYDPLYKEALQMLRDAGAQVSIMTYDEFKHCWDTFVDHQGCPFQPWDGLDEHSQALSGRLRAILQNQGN
A3G deaminase – inhibitors of human APOBEC3G DNA deaminase | inhibition, % at 20 µM | AID 493012 | 0.28% of 330,000 active | recombinant A3G, ssDNA deamination FAM/TAMRA fluorescence | Q9HC16;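 active means inhibition of at least 40% at 20 µM, with no more than 30% in the related APOBEC3A deaminase screen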
Target sequence (Q9HC16 whole entry, looked up): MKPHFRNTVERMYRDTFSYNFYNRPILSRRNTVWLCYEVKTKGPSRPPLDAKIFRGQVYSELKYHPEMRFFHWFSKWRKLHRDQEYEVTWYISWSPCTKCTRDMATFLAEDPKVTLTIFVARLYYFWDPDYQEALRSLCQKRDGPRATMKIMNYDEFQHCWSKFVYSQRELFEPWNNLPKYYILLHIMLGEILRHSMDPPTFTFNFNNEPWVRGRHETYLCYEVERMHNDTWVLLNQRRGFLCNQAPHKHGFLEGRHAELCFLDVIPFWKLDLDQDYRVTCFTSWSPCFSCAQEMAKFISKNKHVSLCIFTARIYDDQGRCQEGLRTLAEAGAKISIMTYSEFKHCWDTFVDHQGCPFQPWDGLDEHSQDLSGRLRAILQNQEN
M18AAP inhibitor – blocks P. falciparum M18 aspartyl aminopeptidase; 1.2% of 290,000 active; AID 1822; inhibition, % at 7.35 µM; recombinant PfM18AAP, H-Glu-NHMec fluorogenic cleavage;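 active means inhibition above the campaign mean inhibition over all tested compounds plus 3 SD, cut at about 28% in these data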
PfGluPho inh – PfG6PD (Plasmodium falciparum) enzyme inhibition | inhibition, % at 20 µM | 0.78% of 350,000 active | PfGluPho enzyme, NADPH resazurin-diaphorase fluorescence;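 active means inhibition reaching at least a set limit at 20 µM in the primary screen, cut at about 59% in these data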
CR mimetic SO – yeast age-related superoxide inhibition as caloric restriction mimetic; S. cerevisiae aged cells, superoxide DHE fluorescence; hits give low values; superoxide response (% of plate mean), % at 10 µM; 0.18% of 330,000 active; AID 2690;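 active means superoxide response under a set limit, about three screen SD below normal, cut at about 65% in these data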;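 further: yeast aged for seven days with compound at 30 °C before DHE staining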
A3A conf – APOBEC3A (human) deaminase inhibition, confirmed; AID 493151; 63% of 1,400 active; recombinant A3A, ssDNA deaminase UDG fluorescence assay; inhibition, % at 20 µM; shares compounds with A3A deaminase;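 active means inhibition reaching a set limit, 80% of the first screen's cutoff, at 20 µM in any replicate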
UDG A3A counter – counter-screen for APOBEC3A inhibitors: UDG; 1,000 tested, under 10 active; shares compounds with A3A deaminase; UDG counterscreen, FAM/TAMRA uracil oligo fluorescence; inhibition, % at 20 µM; call rule not given here
Hits are given with their value; i = inactive; nt = not tested or not shown.

SMILES	A3A deaminase	A3G deaminase	M18AAP inhibitor	PfGluPho inh	CR mimetic SO	A3A conf	UDG A3A counter
COc1ccc(/C=C/C(=O)N2CCN(c3ccccn3)CC2)c(OC)c1OC	i	i	i	i	i	nt	nt
COc1cc(OC)cc(-c2c(-c3ccc(C(C)=O)cc3)c3cc(-c4cccc5[nH]ccc45)ccc3n2C)c1	i	i	nt	i	i	nt	nt
COC(=O)c1ccc2ccn(CC(=O)NC(C)C)c2c1	74	i	i	i	i	70	i
Cc1c(C(=O)OCC[N+]2(C)CCCCC2)oc2ccccc12	77	i	i	i	i	77	i
COc1ccc(C(=O)NCCCN2CCOCC2)cc1	71.6	i	i	i	i	i	i
C[C@@H]1Cc2c(O)c(O)cc(O)c2C(=O)O1	i	i	nt	i	i	nt	nt
O=C1CSc2cc(Cl)ccc2N1	nt	nt	nt	i	nt	nt	nt
CCOCc1cnc(C)nc1NCC(=O)c1c(C)[nH]c2ccc(OC)cc12	54.9	i	i	i	i	79.8	i
CCOC(=O)C1CCN(C(=O)Cn2nc(C)n3c(cc4cc(F)ccc43)c2=O)CC1	i	i	i	i	i	nt	nt
COc1cccc(N2CCN(CC(=O)Nc3ccc(SC(F)F)cc3)CC2)c1	i	i	i	i	i	nt	nt
Cc1cccc(C(=O)N[C@H](C(=O)OCc2cc(=O)n3c(n2)sc2ccccc23)C(C)C)c1	42.9	i	i	i	i	52.6	i
CCOc1ccc(S(=O)(=O)N(CC(=O)NCc2ccncc2)c2ccc(C)cc2)cc1	i	i	i	i	i	nt	nt
CCc1cccc(C)c1NC(=O)c1cc(=O)[nH]c2ccc(S(=O)(=O)N3CCOCC3)cc12	43	i	nt	i	i	35	i
CCN1CCN(S(=O)(=O)c2ccc(Cl)c(C(=O)N(C)C(c3ccccc3)c3ccccc3)c2)CC1	57.3	i	nt	i	i	63.8	i
CC(C)[N+](C)(C)CC(O)CN(c1ccccc1)c1ccccc1 (stereo unspecified)	61	i	i	i	i	71	i
CCOc1ccccc1NC(=O)COC(=O)c1c(CC)noc1C	i	i	nt	i	nt	nt	nt
Cn1c(SCC(=O)NC(C)(C)C)nnc1-c1cccc(NC(=O)c2ccccc2F)c1	45	i	i	i	i	i	nt
COc1ccc(NC(C)=[N+](C)CCNS(=O)(=O)c2ccc(Cl)cc2)cc1Cl	62	i	i	i	i	69	i
COc1ccc([C@H]2CC(=O)C=C(c3cccc4c3Oc3ccccc3S4)C2)cc1OC	i	i	nt	i	i	nt	nt
Cc1c(Cl)cccc1NC(=O)Cn1cccc1	i	i	i	i	i	nt	nt
Cc1cccc(C(=O)Oc2ccc(/C=N/NC(=O)c3cc(O)cc(O)c3)cc2)c1	69	i	i	i	i	77	i
CCCCn1c(N)c(N(CCOC)C(=O)COC(=O)CSc2cc(C)c3ccccc3n2)c(=O)[nH]c1=O	i	i	nt	i	i	nt	nt
Cc1ccc2ncccc2c1NS(=O)(=O)c1ccccc1	43.2	i	i	i	i	i	nt
O=C(OCC(=O)N1CCCC1=O)C1COc2ccccc2O1 (stereo unspecified)	i	i	i	i	i	nt	nt
OCCN1CCN(c2ncnc3nc[nH]c23)CC1	51	i	i	i	i	i	i
SMILES	A3A deaminase	A3G deaminase	M18AAP inhibitor	PfGluPho inh	CR mimetic SO	A3A conf	UDG A3A counter
CCN1C(=NCC(C)C)N[C@@H](c2cccc(C(F)(F)F)c2)C(C(=O)OC)=C1C	59	i	i	i	i	61	nt
CCOC(=O)C1=C(c2ccccc2)N=c2s/c(=C\c3ccco3)c(=O)n2C1c1cccs1 (stereo unspecified)	42.2	i	i	i	i	18.8	i
CCOc1cc(/C=N/O)cc(Br)c1OCC	i	i	i	i	i	nt	nt
CNC[C@@H]1Oc2ccc(NC(=O)Nc3cccc4ccccc34)cc2C(=O)N([C@@H](C)CO)C[C@@H]1C	i	i	nt	nt	i	nt	nt
COc1ccc(C=NNc2ccc([N+](=O)[O-])cn2)cc1	nt	nt	nt	i	nt	nt	nt
CCc1ccc(/C=C/c2c[nH]c3ccccc23)[n+](CC)c1	65	i	i	i	i	69	i
CC[n+]1cccc(-c2nc3ccccc3s2)c1	53	i	i	i	i	64	i
CC(C)[C@H](NC(=O)c1ccccc1F)C(=O)OCCN1C(=O)c2ccccc2C1=O	i	i	nt	i	i	nt	nt
CC1(C(=O)OCC(=O)Nc2nnc(-c3ccccc3)o2)CC1(Cl)Cl (stereo unspecified)	i	i	nt	i	i	nt	nt
CCOC(=O)c1ccc2c(c1)n(CC)c(/C=C/N(C)c1ccccc1)[n+]2CC	57	i	i	i	i	79	i
Cc1nc2ccc(NC(=O)c3cc(Cl)ccn3)cc2s1	49	i	i	i	i	i	i
CCCCN(C(=O)c1ccc([N+](=O)[O-])o1)c1c(N)n(CC(C)C)c(=O)[nH]c1=O	44	i	nt	nt	i	i	nt
COc1cccc(N2CCN(CC(=O)NC(=O)NCc3ccco3)CC2)c1	47	i	i	i	i	27	i
Clc1ccc(-c2cc(-c3ccccc3)on2)cc1	95	i	nt	i	i	i	i
COc1cc(C(=O)Nc2ccc(Cl)c(C(F)(F)F)c2)cc(OC)c1OC	i	i	i	i	i	nt	nt
Fc1ccc(Nc2ncnc3sc4c(c23)CCC4)cc1	60.6	i	i	i	i	i	i
CCOC(=O)c1ccc2c(c1)N(CC)C(=O)c1ccccc1S2	51.7	i	i	i	i	72.4	i
O=C(NCc1ccccn1)c1n[nH]c(=O)c2ccccc12	i	i	i	i	i	nt	nt
O=c1[nH]c(/C=C\c2ccccc2F)nc(O)c1[N+](=O)[O-]	i	i	i	i	i	nt	nt
CCCN(C(=O)c1cc(-c2ccco2)nc2ccccc12)c1c(N)n(Cc2ccccc2)c(=O)[nH]c1=O	i	i	nt	i	i	nt	nt
CC(C)N(Cc1ccccc1)C(=O)CN1c2cccc3cccc(c23)S1(=O)=O	i	i	nt	i	i	nt	nt
COc1ccccc1NC(C)=[N+](C)CCNS(=O)(=O)c1ccc(Cl)cc1	56	i	i	i	i	79	i
CC(C)c1nc(SCC(=O)NCC2CCCO2)c2c(=O)n(C)c(=O)n(C)c2n1 (stereo unspecified)	i	i	i	i	i	nt	nt
CCCn1c2c(c(=N)c3c1CCC3)CCC2	71	i	i	i	i	75	i
CCN(CC(=O)Nc1ccc(OC)cc1)C(=O)c1cc(-c2cccs2)nn1-c1ccccc1	78	i	nt	i	i	i	i
CCCCCCC(=O)Nc1ccc(Cl)cn1	i	i	i	i	i	nt	nt
C/C(=N/Nc1ncc(C(F)(F)F)cc1Cl)c1ccncc1	i	i	i	i	i	nt	nt
Cc1ccc(C(=O)NCc2ccc3c(c2)OCO3)o1	i	i	i	i	i	nt	nt

High-throughput results (PubChem BioAssay)
